Data from the supplement of paper PMC7184167.
Counter-ions that a name gives are not always drawn.

Each compound was assayed on replication-induced senescent mouse newborn dermal fibroblasts (NBF) (assay: relative cell viability of senescent cells (fraction); higher = less killing of senescent cells). Details: 1 µM; 3 days.
Protocol: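 Replication-induced senescent newborn mouse skin fibroblasts (NBFs) in 24-well plates were treated with a Selleck FDA-approved drug library at 1 µM for 3 days.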

With CC(=O)OCC(=O)[C@@]12N=C(C)O[C@@H]1C[C@H]1[C@@H]3CCC4=CC(=O)C=C[C@]4(C)[C@H]3[C@@H](O)C[C@@]12C [Deflazacort] as the compound, how does the relative cell viability read?
The relative cell viability was 1.04.

With COc1ccc(/C=C/C(=O)Nc2ccccc2C(=O)O)cc1OC [Tranilast] as the compound, how does the relative cell viability read?
The relative cell viability was 1.

For CCCNC(C)C(=O)Nc1ccccc1C (stereo not drawn) [Prilocaine], which relative cell viability is on record?
Its relative cell viability is 0.827.

How did the relative cell viability turn out when CC1(C)O[C@@H]2C[C@H]3[C@@H]4CCC5=CC(=O)C=C[C@]5(C)[C@@]4(F)[C@@H](O)C[C@]3(C)[C@]2(C(=O)CO)O1 [Triamcinolone Acetonide] was run?
The relative cell viability was 1.02.

Which relative cell viability does the source give for NCCCC(O)(P(=O)(O)O)P(=O)(O)O [Alendronate sodium trihydrate] here?
The relative cell viability was 0.251.

Which relative cell viability does the source give for Nc1ccc(S(N)(=O)=O)cc1 [Sulfanilamide] here?
The relative cell viability was 0.91.

For OCCN(CCO)c1nc(N2CCCCC2)c2nc(N(CCO)CCO)nc(N3CCCCC3)c2n1 [Dipyridamole], which relative cell viability is on record?
The relative cell viability was 1.

Which relative cell viability does the source give for COc1cccc2c1C(=O)c1c(O)c3c(c(O)c1C2=O)CC(O)(C(=O)CO)CC3OC1CC(N)C(O)C(C)O1 (stereo not drawn) [Doxorubicin (Adriamycin) HCl] here?
Its relative cell viability is 0.957.

Cn1c(=O)c2[nH]cnc2n(C)c1=O [Aminophylline] was tested. Which relative cell viability did it give?
The relative cell viability was 0.98.

With CCN(CC)CC#CCOC(=O)C(O)(c1ccccc1)C1CCCCC1 (stereo not drawn) [Oxybutynin] as the compound, how does the relative cell viability read?
Its relative cell viability is 0.938.

CCC[S+]([O-])c1ccc2[nH]c(NC(=O)OC)nc2c1 (stereo not drawn) [Albendazole Oxide] was tested. Which relative cell viability did it give?
Its relative cell viability is 0.993.

How did the relative cell viability turn out when COc1cc(/C=C/C(=O)CC(=O)/C=C/c2ccc(O)c(OC)c2)ccc1O [Curcumin] was run?
Its relative cell viability is 0.768.

CO[C@H]1C[C@@H]2CC[C@@H](C)[C@@](O)(O2)C(=O)C(=O)N2CCCC[C@H]2C(=O)O[C@H]([C@H](C)C[C@@H]2CC[C@@H](OC(=O)C(C)(CO)CO)[C@H](OC)C2)CC(=O)[C@H](C)/C=C(\C)[C@@H](O)[C@@H](OC)C(=O)[C@H](C)C[C@H](C)/C=C/C=C/C=C/1C was tested. Which relative cell viability did it give?
Its relative cell viability is 0.603.
